In the library only some 3.3% were active in any assay of this set; here they are far more common.
AmpC detergent = qHTS Inhibitors of AmpC Beta-Lactamase (assay with detergent); AmpC hydrolysis of nitrocefin, absorbance 480 nm, 0.01% Triton; Potency, µM (top dose mostly 114 µM), inactives show at the highest dose activity change, negative = inhibition, most hits filed as inhibitors; hit rate 0.041% among 370,000;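 further: 0% = no-compound wells and -100% = no-enzyme wells; nearly all actives have a fitted effect of over 25% in size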
Target sequence (P00811 whole entry, looked up): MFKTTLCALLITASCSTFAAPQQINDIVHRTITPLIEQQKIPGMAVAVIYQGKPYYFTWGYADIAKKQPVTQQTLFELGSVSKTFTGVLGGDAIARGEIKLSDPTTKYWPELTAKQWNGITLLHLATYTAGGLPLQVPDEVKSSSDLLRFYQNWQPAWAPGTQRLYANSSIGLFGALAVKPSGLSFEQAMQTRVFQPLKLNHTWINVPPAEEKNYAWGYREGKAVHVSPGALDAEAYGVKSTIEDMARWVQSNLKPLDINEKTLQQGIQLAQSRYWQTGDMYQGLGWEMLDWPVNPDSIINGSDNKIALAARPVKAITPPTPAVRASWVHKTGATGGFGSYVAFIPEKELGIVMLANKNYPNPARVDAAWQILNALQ
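20 mM phosphate pH 7.0 + 0.01% (detergent screen) or 0.0001% Triton X-100; 5.3 nM AmpC reagent; cpd preinc 15 min RT; nitrocefin (800 uM stock) to start; A480 q20 s × 4 min; Activity was normalised to no-enzyme and no-compound control wells.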
Sm TGR inh = qHTS Assay for the Inhibitors of Schistosoma Mansoni Peroxiredoxins; Schistosoma mansoni thioredoxin glutathione reductase (TGR), Q962Y6; purified TGR, DTNB reduction, TNB absorbance 405 nm; Potency, µM (doses to about 114 µM), for inactives: at the highest dose activity change, negative = inhibition, usual class: inhibitors; hit rate 3% among 360,000; further: nearly all actives have a fitted effect of over 60% in size
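First, TGR (20 nM dispensed) and NADPH were mixed with compound. Second, a 15 min room-temperature incubation followed. Third, further NADPH and then DTNB were added to start the reaction. Finally, TNB absorbance was monitored kinetically.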
AmpC no deterg = qHTS Inhibitors of AmpC Beta-Lactamase (assay without detergent). P00811. AmpC nitrocefin hydrolysis, absorbance 480 nm, 0.0001% Triton. Potency, µM (top dose mostly 57.1 µM), inactives show top-dose activity change, negative = inhibition, actives largely listed as inhibitors. hit rate 0.52% among 330,000. AID 485341, 2010;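 further: plate controls were no compound for no effect and no enzyme for full effect; nearly all actives have a fitted effect of over 20% in size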
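20 mM phosphate pH 7.0 + 0.01% (detergent screen) or 0.0001% Triton X-100; 5.3 nM AmpC reagent; cpd preinc 15 min RT; nitrocefin (800 uM stock) to start; A480 q20 s × 4 min; Activity was normalised to no-enzyme and no-compound control wells.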
* marks the source's active call; other numbers are inactive results; ? = inconclusive; nt = not tested or not shown; [ ] = remark or other dose. The call rests on the fitted dose curve; in most records, active means well fitted curve in the direction sought with a large enough effect; inconclusive means small, poorly fitted or top-dose-only effect, or another doubt; inactive means no such curve, though single readings can be large; an effect the other way counts as inactive or inconclusive. Unless noted, on the % scale 0 is the no-effect control and ±100 the full control effect; potency means the concentration at half of the fitted maximal effect.

SMILES | AmpC detergent | Sm TGR inh | AmpC no deterg
COCCn1c(SCC(=O)NC2CCCCC2)nnc1-c1ccco1 | -9.8% | 8.9% | -10.0%
O=C1CC(Sc2nnnn2C2CCCCC2)C(=O)N1c1ccccc1 (stereo not drawn) | -7.0% | 3.16µM* | -4.4%
CC(C)C(=O)N1c2ncnn2C2(CCCCC2)[C@@H]2CCCC[C@@H]21 | -6.6% | -23.3% | nt
C=CCN1C(=O)N/C(=C/c2ccc(N3CCOCC3)o2)C1=O | ? | 7.08µM* | -3.2%
Cc1cc2cc(C(c3nnnn3Cc3ccccc3)N3CCc4ccccc43)c(=O)[nH]c2cc1C (stereo not drawn) | 7.3% | 44.7µM* | -21.5%
C/C(=N\NC(=O)c1ccc(Cl)c(Cl)c1)c1ccc(Br)s1 | ? | 4.5% | -19.5%
NS(=O)(=O)c1cccc(NC(=O)COC(=O)c2ccccc2C(=O)c2ccccc2)c1 | -1.1% | -5.8% | -46.7%
COc1ccccc1Cc1nc2ccccc2nc1SCC(=O)NCc1ccccc1Cl | 9.9% | 4.0% | nt
O=C(NCc1ccccc1Cl)c1ccc2c(c1)ncn2-c1cccc(F)c1 | -7.8% | 4.6% | nt
CCS(=O)(=O)N1CCc2cc(C(=O)NC(C)c3ccccc3)ccc21 (stereo not drawn) | 19.8% | 5.2% | nt
Cc1cccc(N2CCN(C(=O)c3cc4c(=O)[nH]c5ccc(C)cc5c4s3)CC2C)c1 (stereo not drawn) | -3.0% | 1.7% | nt
Cc1cc(-n2c(C)cc(C(=O)CCl)c2C)no1 | -8.1% | 8.91µM* | -19.6%
COc1ccc(-c2cn3cccnc3n2)cc1NC(=O)c1cc(C)cc(C)c1 | 1.7% | 2.7% | nt
COc1ccc(Cn2nnnc2C(c2cc3ccc(OC)cc3[nH]c2=O)N2CCCCCC2)cc1 (stereo not drawn) | -18.2% | 17.8µM* | 33.9%
CCOc1ccccc1NC(=O)Cn1c(=O)n(CCCC(=O)NCCOC)c(=O)c2cc(OC)c(OC)cc21 | ? | 2.1% | nt
CCc1nnc(NC(=O)CC(CN(C)S(=O)(=O)c2ccccc2)c2ccccc2)s1 (stereo not drawn) | ? | -2.2% | 39.8µM*
O=C(Nc1ccc2oc(-c3cccc4c(Br)cccc34)nc2c1)c1ccc(F)cc1 | 5.4% | -2.3% | nt
COC(=O)c1c(NC(=O)Cc2coc3cc(C)ccc23)sc2c1CCCC2 | -5.7% | -0.2% | nt
CN(C)CCCC(=O)c1ccc2c(c1)OCO2 | -5.8% | -30.2% | -41.2%
COC(=O)C1=C(C)N(Cc2ccco2)C(=O)N[C@@H]1c1ccccc1 | ? | 35.5µM* | -9.2%
Cc1ccc(NC(=O)c2nnn(CC(=O)Nc3ccc(C)c(Cl)c3)c2N)c(C)c1 | 22.7% | 4.6% | nt
Cc1ccc(N=c2c([N+](=O)[O-])nn(-c3ccc4c(c3)OCCO4)n2O)cc1F | 1.1% | -35.7% | ?
Cc1sc2ncn(CC(=O)N3CCN(c4ccccc4F)CC3)c(=O)c2c1S(=O)(=O)N1CCC(C)CC1 | 6.3% | 3.5% | nt
CC[n+]1c(C=C2C=C(C)OC(C)=C2)sc2ccccc21 | 6.0% | 1.9% | -0.2%
Cc1ccc(/C=C2\CC(C)CC3=C2NC(=S)NC3c2ccc(C)cc2)cc1 (stereo not drawn) | 5.5% | 15.8µM* | -37.3%
SMILES | AmpC detergent | Sm TGR inh | AmpC no deterg
CS(=O)(=O)c1ccc(-n2nnc3ccccc32)c([N+](=O)[O-])c1 | 2.5% | -1.2% | -18.3%
CC1CCCCN1C(=O)CSc1nnc(-c2ccco2)n1C (stereo not drawn) | -6.5% | -17.7% | -4.2%
CCOc1ccc(S(=O)(=O)n2nc(C)c(S(=O)(=O)N3CCCCC3)c2C)cc1 | -3.2% | -2.3% | nt
O=C(NC1CCCCC1)C(c1ccccc1)N(Cc1ccco1)C(=O)c1csnn1 (stereo not drawn) | ? | -35.9% | -4.1%
C=CCOC(=O)C1=C(C)N=c2s/c(=C3\C(=O)N(CC(=O)O)c4ccccc43)c(=O)n2C1c1ccc(OC)cc1 (stereo not drawn) | -3.6% | 17.8µM* | 149.5%
CCOCCCNC(=O)c1cc(C)nn1-c1ccccc1 | ? | -6.6% | 3.16µM*
COC(=O)C(CC(=O)c1ccc(C)cc1)n1nc(C)cc1C (stereo not drawn) | 4.5% | 12.6µM* | 45.3%
CC(=O)Nc1c([N+](=O)[O-])cc2[nH]c(=O)[nH]c2c1[N+](=O)[O-] | -8.6% | 50.1µM* | -24.0%
Cc1cccc(N2CCN(C(=O)C(Cc3ccccc3)n3cccc3)CC2)c1C (stereo not drawn) | ? | 1.6% | 1µM*
O=[N+]([O-])c1ccc2c(c1)N([O-])C1(CCCCC1)[N+]2=O | -2.4% | 2.82µM* | -30.4%
Cc1ccc(CN2CCN(C3CCN(C(=O)c4ccc(C)cc4)CC3)C(=O)C2=O)cc1 | -4.9% | 6.9% | nt
CCCc1nn2c(=O)cc(COC(=O)c3cccc(NC(=O)c4ccc(OCC)cc4)c3)nc2s1 | 14.5% | -3.2% | nt
NC(N)=NS(=O)(=O)c1ccc(NC(=S)NC(=O)c2ccc3c(c2)OCO3)cc1 | -7.6% | ? | -38.2%
COc1cc2c(=O)c(C(=O)c3ccc(C)c(C)c3)cn(Cc3ccccc3F)c2cc1OC | 8.9% | 4.6% | nt
CCOC(=O)C1CCCN(C(=O)c2cc3c(Cl)nc4ccccc4c3s2)C1 (stereo not drawn) | -8.7% | -3.0% | nt
Cc1ccc(N2C(=O)CSC23C(=O)N(CC(=O)Nc2ccc(C)cc2C)c2ccccc23)cc1 (stereo not drawn) | 0.1% | -4.1% | nt
C=CCNC(=O)C1CC2Cn3c(nc4ccccc43)C2N1C (stereo not drawn) | 5.1% | ? | -14.2%
S=C(NCc1ccco1)Nc1ccccc1 | 8.1% | ? | -12.4%
COc1cccc(C(c2sc3nc(-c4ccco4)nn3c2O)N2CCOCC2)c1 (stereo not drawn) | 2.3% | 3.2% | nt
Cc1ccc(CN(C(=O)COc2cccc([N+](=O)[O-])c2)c2ccccn2)o1 | 14.4% | 50.1µM* | nt
CCOC(=O)Cc1ccc(NC(=O)N(Cc2ccc(CC)cc2)Cc2cn[nH]c2-c2ccc(OC)cc2)cc1 | -7.1% | 2.0% | nt
Nc1nc(N)c(S(=O)(=O)c2ccccc2)c(Nc2ccc(Br)cc2)n1 | -0.1% | 3.0% | nt
COc1cc(-c2noc(-c3ccc(NCC4CCCO4)c([N+](=O)[O-])c3)n2)cc(OC)c1OC (stereo not drawn) | 3.2% | -23.9% | nt
CC(=O)Nc1ccc(N=NN2CCOCC2)cc1 | ? | 8.91µM* | -16.9%
Cc1ccc(CSc2nc3cccnc3n2Cc2ccc(C(=O)NCCc3cccs3)cc2)cc1 | 8.7% | 3.7% | nt
SMILES | AmpC detergent | Sm TGR inh | AmpC no deterg
Cn1c(O)c(C2=NN(C(=O)CCl)C(c3ccccc3)C2)c(=O)n(C)c1=O (stereo not drawn) | 5.5% | 12.6µM* | -32.6%
O=C(CSc1nc2ccsc2c(=O)n1Cc1ccccc1Cl)NCc1ccc(F)cc1 | -3.2% | -4.0% | nt
CC1(c2nnc(Cc3ccccc3)o2)CC(c2ccccc2[N+](=O)[O-])=NO1 (stereo not drawn) | ? | 3.16µM* | -20.0%
CCOc1ccc(NC(=O)CC2C(=O)N(c3ccccc3)C(=O)N2Cc2ccc3c(c2)OCO3)cc1 (stereo not drawn) | -6.5% | 1.4% | nt
O=C(OCCCOC(=O)c1ccc([N+](=O)[O-])o1)c1ccc([N+](=O)[O-])o1 | ? | -18.1% | -17.4%
COc1cc(/C=C/C(=O)OCC(=O)NCc2cccs2)ccc1OC(F)F | -7.5% | -4.0% | -23.5%
COc1cccc(C2C(C(=O)c3cc4cccc(OC)c4o3)=C(O)C(=O)N2c2cc(C)on2)c1OC (stereo not drawn) | ? | -24.3% | 20µM*
O=C(c1ccco1)N1CCN(C(=O)c2cccc3c2C(=O)N(C2CCCCC2)C3)CC1 | 3.9% | 50.1µM* | -8.7%
CCCOc1ccc(C2C(=O)N(C3CCCCCC3)CC(=O)N2CCC)cc1OC (stereo not drawn) | 0.9% | 1.4% | nt

High-throughput results (PubChem BioAssay)
